Results taken from ChEMBL document CHEMBL3988442, “University of Dundee, Small-Polar-MMV Screening Library” (2021).
The campaign covered roughly 48,000 compounds. About 13,000 (27%) showed an effect of 50% or more. This is one part of the list.

The compounds below were run on Wolbachia pipientis (assay: Anti-Wolbachia Cell-Based Screen). Details: 5 µM.
Format: functional
Parameters: scale not given: in the data most compounds retested in dose-response had high values

Row | SMILES | Percent Effect
1 | O=C(O)C(F)(F)F.O=C(c1cscn1)N1CCc2ncc(CN3CCCC3)n2CC1 | -30.66%
2 | C[C@H](O)CNc1cc(-c2cn[nH]c2)ncn1 | 139.4%
3 | Cc1nc(CN(C)C2CCCN(c3ccccc3)C2)no1 (configuration not stated) | 85.51%
4 | Cl.c1cnc2c(c1)cc([C@@H]1CCCO1)n2CCN1CCCCC1 | 85.05%
5 | COc1cccc(NC(=O)N(CCO)Cc2ccsc2)c1 | 1.126%
6 | O=C(CCc1ccco1)N1CCCN(Cc2cscn2)CC1 | 110.3%
7 | O=C(NCc1cc[nH]n1)NCC(c1ccc(F)cc1)N1CCOCC1 (configuration not stated) | 5.34%
8 | O=C(COCC(F)(F)C(F)F)N1CCC2(CCCN(CC3CC3)C2=O)C1 (configuration not stated) | -8.945%
9 | CC(=O)N(CCC(=O)NC1(C#N)CCC1)Cc1ccccc1 | -20.67%
10 | O=c1ccc(-c2cccs2)nn1CN1CCCCCC1 | 6.119%
11 | O=C(c1ccc(-n2cccn2)nc1)N1CCC(Nc2cccnn2)CC1 | -1.733%
12 | Cc1nc2cc(OCc3nc(C(=O)NC(C)(CO)CO)co3)ccc2s1 | 17.49%
13 | O=C(NCc1cccc(F)c1)NCC(O)c1cccc(F)c1 (configuration not stated) | 96.97%
14 | COC(=O)C1CCN(c2cc(C)nc(-c3ccncc3)n2)CC1 | 111%
15 | CCN(CC)Cc1ccc(C(=O)NC2CCc3cc(Cl)ccc32)o1 (configuration not stated) | 1.872%
16 | c1ccc2c(N3CCSCC3)cnnc2c1 | -7.227%
17 | COc1ccc(C(=O)N2C[C@@H](CN3CCCCC3)[C@@H](CO)C2)cc1Cl | -0.8846%
18 | CCOC(C)c1nc(CN2CCC(C3OCCO3)CC2)cs1 (configuration not stated) | -5.348%
19 | Cc1ccc(F)cc1-c1ccc(N)nc1 | -13.87%
20 | Cc1ccc(Cl)cc1N1CCC(CNC(=O)CCn2ccnn2)C1 (configuration not stated) | 3.758%
21 | CNc1ncc(CN(C)C(=O)c2cccc(CC3CCNCC3)c2)cn1 | 3.587%
22 | COc1cccc(CN2CCC(c3cc(O)nc(C)n3)C2)c1.O=C(O)CC(O)(CC(=O)O)C(=O)O (configuration not stated) | -8.452%
23 | O=C(O)c1cc(C2=CCCCC2)cc(S(=O)(=O)NCc2ccccn2)c1 | -10.69%
24 | COCCOCCNC(=O)N1CCc2c(F)ccc(F)c2C1 | -0.5371%
25 | Cc1nonc1NC(=O)C1SCCc2ccccc21 (configuration not stated) | -22.17%
26 | O=C(O)C(F)(F)F.O=C(c1cnccn1)N1CCCC2(COCCN(CC3CC3)C2)C1 (configuration not stated) | -6.241%

Row | SMILES | Percent Effect
27 | O=C1Nc2ccccc2CN(CC2CC2)C12CCNC2 (configuration not stated) | 99.74%
28 | CN1CCCCC12CCN(c1nncs1)C2 (configuration not stated) | -10.05%
29 | O=C(NC1CCN(CC2CC2)C1)c1ccc(N2CCC(O)CC2)cc1 (configuration not stated) | -2.601%
30 | CN(C)CCOCc1ncn2c1CN(c1ncc(F)cn1)CCC2.O=C(O)C(F)(F)F | -8.613%
31 | O=C(Cn1cc(C(=O)O)ccc1=O)Nc1ccc(Cl)cc1F | 21.2%
32 | COc1ccc(C)cc1CN(Cc1nc(C)c(C)o1)C1CCN(C)C1 (configuration not stated) | -12.97%
33 | COc1cc(N2CCC3(CCN(Cc4cccnc4)C3=O)C2)ncn1 (configuration not stated) | 116%
34 | N#Cc1cn(CCN2CCc3ccccc3C2)c(=O)[nH]c1=O | -7.012%
35 | CCOc1cc(CNCc2nc(C)cc(=O)[nH]2)c(Cl)cc1OC(C)C | -17.65%
36 | CCCN1CCCn2c(nc(CNC(=O)c3nccn3C)cc2=O)C1.O=C(O)C(F)(F)F | -4.018%
37 | O=C(c1ccc2c(c1)CCC2)N1C[C@@H](CN2CCOCC2)[C@@H](CO)C1 | -9.126%
38 | O=C(NCCc1cc2nc(-c3ccncc3)ccn2n1)C1CC1 | 124.8%
39 | Cc1nn(C)c2c(NCc3ccccc3F)nc(C3CC3)nc12 | -10.39%
40 | CCOCC1CN(C(=O)C2CCOCC2)Cc2cnn(C)c21 (configuration not stated) | 76.58%
41 | Cc1nc(C)n(CC2CN(Cc3cccnc3)Cc3nccn3C2)n1.O=C(O)C(F)(F)F.O=C(O)C(F)(F)F (configuration not stated) | 6.866%
42 | Cc1ccc(CN(C)C(C(=O)O)c2ccc3c(c2)OCO3)o1 (configuration not stated) | 114%
43 | CCOc1cc(C(=O)O)cc(-c2ccccc2)c1OC | -26.33%
44 | NS(=O)(=O)NCc1cc(-c2ccc(C(F)(F)F)cc2)n[nH]1 | 103.6%
45 | CC(Nc1nc2c(cnn2C)c(=O)[nH]1)c1ccccn1 (configuration not stated) | -0.01009%
46 | O=C(NCc1ccco1)[C@@]12CCO[C@@H]1CCN(c1ncccn1)C2.O=C(O)C(F)(F)F | -9.525%
47 | c1ccc(-c2nc3c(c(NCc4nnc5n4CCC5)n2)CCNC3)cc1 | 90.53%
48 | CN1CCC(C(=O)NCc2nncn2-c2ccccc2)CC1=O (configuration not stated) | -4.452%
49 | O=C(CSc1ccccc1)Nc1cnn(CC(=O)N2CCCO2)c1 | 2.043%
50 | CN1CCN(CC2CC2)C(=O)c2cnc(N3CC[C@@H](O)C3)nc21 | -2.603%
51 | c1ccc2c(NCC3(N4CCOCC4)CCSC3)ncnc2c1 (configuration not stated) | -37.37%
52 | Cc1ccccc1N1CCCN(C(=O)CCc2ccncc2)CC1 | 5.689%

Row | SMILES | Percent Effect
53 | CCN1C(=O)C2(CCOCC2)c2cc(NC(=O)c3ccco3)ccc21 | 4.939%
54 | Cc1ccc(C(=O)N2C[C@H]3CCCC(OCc4cccnc4)[C@H]3C2)cn1.O=C(O)C(F)(F)F.O=C(O)C(F)(F)F (some centres not stated) | -3.164%
55 | Cc1nc(N2CCCC2)nc2c1CCN(C(=O)CN(C)C)CC2.O=C(O)C(F)(F)F | -8.605%
56 | C=C(C)CN(Cc1cccc(O)c1)C1CCC(O)CC1 (configuration not stated) | 3.823%
57 | Cc1nn(C)c(C)c1C1CCCN1Cc1nc(-c2ccco2)no1 (configuration not stated) | 17.11%
58 | CN1CCCn2c(nc(CNC(=O)c3ccsc3)cc2=O)C1.O=C(O)C(F)(F)F | -36.6%
59 | COc1ccc(-c2ccc(C(=O)NCCCC(N)=O)c(F)c2)c(F)c1 | -2.164%
60 | Cc1cccc(I)c1C(=O)NCc1ncc[nH]1 | -11.65%
61 | Cc1cc(N(C)Cc2ncc[nH]2)nc(-c2cccnc2)n1 | -8.057%
62 | Cc1noc(-c2ccnc(N3CCC(N4CCCC4)CC3)c2)n1 | -2.845%
63 | CCn1cnc(NC(=O)N2CCC(c3ccc(F)cc3)C2)n1 (configuration not stated) | -5.373%
64 | CC(C(=O)Nc1cccc(N2CCCCC2)c1)n1cncn1 (configuration not stated) | 4.529%
65 | CCn1ncc2c1C(COC)N(C(=O)c1ccc3c(c1)OCO3)CC2.O=C(O)C(F)(F)F (configuration not stated) | 10.43%
66 | Cc1nc(-c2cc(C(=O)O)co2)cs1 | 4.91%
67 | Cn1cc(CN2CC3(CCN(C(=O)c4ccoc4)C3)C2)cn1 | 3.005%
68 | COc1ccc(OC)c(NC(=O)c2nc3ccccc3n(C)c2=O)c1 | 10.54%
69 | Cc1n[nH]c(C)c1C1COCCN1C(=O)c1ccccc1 (configuration not stated) | 5.535%
70 | O=C(Cn1ccc2ccc(Br)cc21)NC[C@@H]1CCCN2CCCC[C@H]12 | 19.6%
71 | CCc1ccc(CCNc2ncnc3c2CCN(C(=O)C2CC2)C3)cc1 | -23.9%
72 | CN1CC(=O)N(C2CCCNC2)Cc2c(NC3CCC3)ncnc21 (configuration not stated) | 103.9%
73 | CCCn1nnnc1CSc1nccn1CC | -2.029%
74 | CC(=O)N1CCC(c2[nH]ncc2S(C)(=O)=O)CC1 | 87.45%
75 | CN(C)CCCNC(=O)c1cc(Cl)ccc1Cl | 87.97%
76 | Cc1nnc([C@@H]2CC[C@@H]3[C@@H](CCN3C3CCOCC3)O2)o1 | -2.772%
77 | Cc1nc(CN2CC3(CCN(c4ncc(F)cn4)C3)CC2=O)cs1.O=C(O)C(F)(F)F (configuration not stated) | 22.92%
78 | CC(C)(O)CCc1ccc(C(=O)N2CCN(CC(F)(F)F)CC2)cc1 | 0.1309%

Row | SMILES | Percent Effect
79 | Cc1c(C(=O)N(C)c2ccccc2)cccc1N(C)S(C)(=O)=O | 104.7%
80 | CCn1cc2c(n1)C(COC)CN(c1ccc(C)nn1)C2.O=C(O)C(F)(F)F.O=C(O)C(F)(F)F (configuration not stated) | 2.14%
81 | CCc1n[nH]c(C2CN(C(=O)c3ccnc(N(C)C)c3)CCO2)n1 (configuration not stated) | 149.1%
82 | Cc1ccnc(OC[C@@]23CCO[C@@H]2CCN(c2ncccn2)C3)n1.O=C(O)C(F)(F)F | -11.59%
83 | c1ncn(CC2CCCCN2Cc2csc(C3CCCC3)n2)n1 (configuration not stated) | 3.175%
84 | CC(=O)NCCN1CCC(c2cccs2)CC1 | -11.86%
85 | COCCNS(=O)(=O)c1cccc2c1CN(C(=O)c1cnccn1)CC2 | -8.732%
86 | Cc1ncsc1C(=O)NC1CCN(CC(=O)N(C)C(C)(C)C#N)CC1 | -1.04%
87 | CCNc1cc2c(nn1)CCN(C(=O)c1ccoc1)C2 | 77.15%
88 | Cc1ccc(CNC(=O)NCc2csc(C)n2)cn1 | -1.986%
89 | Cc1cc(-c2cnn(CCNC(=O)c3cccnc3)c2C2CC2)on1.Cl | -6.458%
90 | CCN(CC)C(=O)c1nnc2ccc(N3CCOCC3)cc2n1 | -10.33%
91 | c1ccc(-c2nc(CN3CCCC3Cn3cccn3)no2)cc1 (configuration not stated) | 97.29%
92 | Cc1cc(Cl)c(C)c(S(=O)(=O)N2CCN(Cc3ccncc3)CC2)c1Cl | 94.36%
93 | CC(C)c1nccn1C1CCCN(C(=O)c2ccnc(N(C)C)c2)C1 (configuration not stated) | -0.8202%
94 | CCC(C)NC(=O)NCc1cc2n(n1)CCCN(C1CCCCC1)C2 (configuration not stated) | 123%
95 | NC(=O)CC1CCCN(c2cncc(SCc3ccccc3)n2)C1 (configuration not stated) | 107.6%
96 | CNC(=O)C1CCN(Cc2nc(-c3ccc(SC)cc3)oc2C)C1 (configuration not stated) | 1.342%
97 | COc1ccc(C(=O)N2CCCCC2Cn2cccn2)c(F)c1 (configuration not stated) | 4.231%
98 | CNC(=O)C1CCN(c2ncnc3c2CCN(C(=O)C2CC2)C3)C1 (configuration not stated) | -3.996%
99 | COc1ccc(CC(=O)NCCNS(=O)(=O)c2ccc(C)cc2)cc1 | 90.25%
100 | Cc1nc(CN2CCCC(c3cnccn3)C2)cs1 (configuration not stated) | 124.4%
101 | COc1ncc(CN2C[C@@H]3CC[C@@](O)(c4ccc(C)cn4)[C@@H]3C2)cn1.O=C(O)CC(O)(CC(=O)O)C(=O)O | 114.7%
102 | COCC1CN(C(=O)c2ccccn2)Cc2nccn2C1 (configuration not stated) | 101.9%
